Measurements from PubChem BioAssay AID624114 (Johns Hopkins Ion Channel Center, 2012).
Hit rate of the full screen: of about 4,000 compounds, about 15 (0.4%) were called active.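 Rule for the calls: active = calcium fluorescence ratio, averaged over duplicates, at least 3 SD of the buffer-well ratio, meaning a nonspecific response in receptor-free cells; inactive = the rest.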 Not all results are given here.

Assay: calcium response in parental HEK293 cells, primary screen, counter-screen for MrgX1 allosteric activator project, cell-based, Fluo-4 calcium flux, duplicate (AID 624114);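 note: untransfected parental HEK293 lacking MrgX1 used as counterscreen for MrgX1 allosteric activators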
Conditions: Fluo-4 fluorescence ratio, at 10 µM

Row | Structure (SMILES) | outcome
1 | O=C(Nc1ccccc1N1CCOCC1)c1csc2c1CCCC2 | inactive
2 | Brc1ccccc1C1Nc2cccc3cccc(c23)N1 | inactive
3 | Cc1ccc(NC2(C#N)C(=O)Nc3ccccc32)cc1 (stereo unspecified) | inactive
4 | Cc1nccn1CCC1CCCCN1C(=O)CCc1nnc(-c2ccsc2)o1 (stereo unspecified) | inactive
5 | OCc1ccc(OCCCOc2cccc3cccnc23)cc1 | inactive
6 | COc1ccc(NC(=O)c2cc(-c3ccc(C)o3)nc3ccccc23)cc1 | inactive
7 | CN1/C(=C\C=C2\N=C(c3ccc(F)cc3)OC2=O)C(C)(C)c2ccccc21 | inactive
8 | COc1cc(C)c(C)cc1S(=O)(=O)N1CCCc2ccccc21 | inactive
9 | Cc1ccc(CS(=O)(=O)c2ncc(Cl)c(C(=O)Nc3nnc(C)s3)n2)cc1 | inactive
10 | O=C(Nc1nnc(-c2ccccc2)o1)c1cc(-c2cccs2)nc2ccccc12 | inactive
11 | COC(=O)Cn1c(O)c(N=NC(=O)OC)c2ccccc21 | inactive
12 | CN(c1cccc(NC(=O)Nc2ccc(Cl)cc2)c1)S(C)(=O)=O | inactive
13 | CCc1cc(=O)oc2cc(C)cc(OCC(=O)N3CCC[C@@H]3C(=O)O)c12 | inactive
14 | CCOC(=O)c1c(C)[nH]c(=S)c(C#N)c1-c1ccccc1 | inactive
15 | CCOc1ccccc1C1CC(c2ccc(Cl)cc2)Nc2nc(N)nn21 (stereo unspecified) | inactive
16 | Cc1c(C(=O)N2CCCc3ccccc32)sc2nc(-c3ccccc3)cn12 | inactive
17 | O=C(Cc1nc2ccccc2[nH]c1=O)c1ccc(Cl)cc1 | inactive
18 | COc1cc(C2/C(=C(\O)c3ccc4c(c3)CC(C)O4)C(=O)C(=O)N2Cc2ccco2)ccc1O (stereo unspecified) | inactive
19 | CCc1nnc(NC(=O)CSc2nc3c(c(=O)n2-c2ccccc2OC)SCC3)s1 | inactive

Row | Structure (SMILES) | outcome
20 | N=C(N)SCc1cccc2ccccc12 | inactive
21 | CCCCC(=O)NNC(=S)NC(=O)C(c1ccccc1)c1ccccc1 | inactive
22 | Cc1occc1C(=O)Nc1nnc(-c2ccncc2)s1 | inactive
23 | Cc1ccc2nc(-c3ccc(NC(=O)c4cccnc4)cc3)oc2c1 | inactive
24 | COCCNC(=O)C1CCN(S(=O)(=O)c2ccc3c(c2)OCCO3)CC1 | inactive
25 | CCN(CC)c1ccc(C2C3CCCCC3(O)CCN2CC(=O)Nc2ccccc2)cc1 (stereo unspecified) | inactive
26 | COC(=O)c1c(NC(=O)CN(c2ccc(C)c(C)c2)S(C)(=O)=O)sc2c1CCCC2 | inactive
27 | CC(C)(C)Nc1c(-c2cccs2)nc2ccccn12 | inactive
28 | Cc1onc(-c2ccccc2)c1C(=O)NNC(=S)NC(=O)c1ccc(F)cc1 | inactive
29 | COc1cccc(CCNC(=O)COc2cccc3c2OC(C)(C)C3)c1 | inactive
30 | COc1ccc(-n2c(SCC(=O)NCc3ccco3)nnc2-c2c[nH]c3ccccc23)cc1 | inactive
31 | CCS(=O)(=O)c1ccc2c(c1)N(S(=O)(=O)c1ccccc1)CC(C(=O)O)O2 (stereo unspecified) | inactive
32 | Cc1nn(C(=O)c2ccoc2C)c(N)c1-c1ccccc1 | inactive
33 | O=C(COC(=O)C1CCN(S(=O)(=O)c2ccc3c(c2)OCCO3)CC1)Nc1ccccc1OC(F)F | inactive
34 | CC(=O)N(C)c1ccc(NC(=O)C(F)(F)F)cc1 | inactive
35 | O=C(CC(O)(C(F)(F)F)C(F)(F)F)Nc1ccc(Cl)c(Cl)c1 | inactive
36 | O=C(CCN1CCc2ccccc2C(O)(c2ccccc2)C1)c1ccc2c(c1)OCCO2 (stereo unspecified) | inactive
37 | COc1ccc(C2SCCN2S(=O)(=O)c2ccccc2)cc1OC (stereo unspecified) | inactive
38 | CCc1cc2c(SCC(=O)Nc3ncc(Cl)c(C)c3Cl)ncnc2s1 | inactive

Row | Structure (SMILES) | outcome
39 | CCOC(=O)c1c(NC(=O)CNC2CCCc3ccccc32)sc(C(N)=O)c1C (stereo unspecified) | inactive
40 | O=S(=O)(c1ccc2ccccc2c1)N1CCN(S(=O)(=O)N2CCOCC2)CC1 | inactive
41 | Cc1cc(=O)oc2cc(NC(=O)C3CC(=O)N(Cc4ccccc4)C3)ccc12 (stereo unspecified) | inactive
42 | CCN(C(=O)CSc1nnc2ccccn12)C1CCS(=O)(=O)C1 (stereo unspecified) | inactive
43 | CC(=O)N(C1=C(Cl)C(=O)c2ccccc2C1=O)c1ccc(C(=O)O)cc1 | inactive
44 | COc1ccc(C(=O)CSc2n[nH]c(N)n2)cc1 | inactive
45 | O=C(Nc1ccccc1)c1nnsc1S(=O)(=O)c1ccc(Cl)cc1 | inactive
46 | Cc1ccc2cc(/C=N/Nc3ccc(C(=O)O)cc3)c(Cl)nc2c1 | inactive
47 | c1ccc(-c2[nH]ncc2-c2nc3ccccc3[nH]2)cc1 | inactive
48 | COc1ccccc1Oc1nc(-c2cccnc2)nc2ccccc12 | inactive
49 | O=c1c2cc(Br)ccc2nc(-c2cccc(Cl)c2)n1O | inactive
50 | COc1ccc([N+](=O)[O-])cc1NC(=O)COC(=O)/C=C/c1ccco1 | inactive
51 | C=CCSc1nc(Cc2ccc(Cl)cc2)nc2ccccc12 | inactive
52 | NC(=O)c1c(Nc2nc3c(F)cccc3s2)sc2c1CCCC2 | inactive
53 | CCN(CC)CC(=O)Nc1nn(-c2ccccc2)nc1C(N)=O | inactive
54 | Cc1ccc(C(=O)COC(=O)CCN2C(=O)C3C4CC(C(Br)C4Br)C3C2=O)cc1 (stereo unspecified) | inactive
55 | Cc1ccc(-n2cnc3ncnc(-c4ccccc4)c32)cc1 | inactive
56 | CCOC(=O)Nc1ccc2c(c1)N(C(=O)CCN1CCN(CCO)CC1)c1ccccc1CC2 | inactive
